Consider 40 compounds from PubChem BioAssay (Tox21).

Calls of active or inactive are those of the source. Calls come from the whole dose curve; as a rule, active = well fitted activation curve with a large enough effect in the repeat runs; inconclusive = weak or mixed curves; inactive = flat fitted curve, though single readings scatter.
% is set by controls: 0 for no effect and ±100 for the full control effect.

The test is described as follows: A CellTox Green Cytotoxicity Assay to monitor cytotoxicity in HepG2 cells - 0 hour (AID 1224882). Note: nearly all actives have a fitted effect of over 35% in size. As to conditions: CellTox Green fluorescence; series mostly up to 76.8 µM; cytotoxicity: at the top concentration. An excerpt: National Center for Advancing Translational Sciences [NCATS]
NIH Chemical Genomics Center [NCGC]
U.S. Environmental Protection Agency [EPA]
National Institutes of Environmental Health Sciences [NIEHS]
National Toxicology Program [NTP]
Cell-based models are critical for drug discovery. Determining the natural cytotoxic effects resulting from test compounds is an essential research activity. A CellTox Green Cytotoxicity Assay to monitor cytotoxicity in real time of continues cell culture during 40 hours of the compound treatment was used to screen Tox21 10K library compounds in HepG2 cells. CellTox Green Cytotoxicity Assay is a nonlytic, homogeneous, biofluorescent method to measure cytotoxicity in cell culture after experimental manipulation. The assay system uses a proprietary asymmetric cyanine dye that is excluded from viable cells but preferentially stains the dead cell's DNA. […] Viable cells produce no appreciable increases in fluorescence. Therefore, the fluorescence signal produced by the binding interaction with dead cell DNA is proportional to cytotoxicity.
The mixture of HepG2 cell suspension and reagents were dispensed at 600cells/6 ul/well in 1536-well tissue culture treated black solid bottom plates using a Multidrop dispenser. After the assay plates were incubated at a 37 C/5% CO2 incubator for 5 hours, 23 nL of compounds dissolved in DMSO, positive and negative controls was transferred to the assay plate by a pintool work station. The plates were incubated at 37 C for 40 hours. The fluorescence intensity were measured at 0h, 8h, 16h, 24h, 32h and 40h time points using ViewLux plate reader during compound treatment.
As to `Cc1cccc(C)c1NC(=O)CN1CCCCCC1`, the “cytotoxicity” value was 0.898% [at 35.3 µM] (inactive).
For `O=C1C=CC(=O)O1` the value was -1.22% (inactive); for `CC(CNC1CCCCC1)OC(=O)c1ccccc1` (stereo not given), 0.807% [at 35.3 µM] (inactive); for `CN1CCC[C@@H]1Cc1c[nH]c2ccc(CCS(=O)(=O)c3ccccc3)cc12`, -11.2% [at 35.3 µM] (inactive).
For `CCOC(=O)C(Br)c1ccccc1` (stereo not given), the “cytotoxicity” value is 2.67% (inactive).
As to `CC(C)(CO)[C@@H](O)C(=O)NCCC(=O)O`, the “cytotoxicity” value was 5.4% (inactive).
As for `FC(F)(F)C(Cl)(Cl)Cl`, the figure is 6.78% (inactive).
As for `COc1ccccc1N1CCN(CCCNc2cc(=O)n(C)c(=O)n2C)CC1`, the figure is 0.124% [at 35.3 µM] (inactive); as for `Cc1nnc(SCC2=C(C(=O)O)N3C(=O)[C@@H](NC(=O)Cn4cnnn4)[C@H]3SC2)s1`, 0.0119% [at 35.3 µM] (inactive); as for `CC(=O)OC(C)OC(C)=O`, -1.11% (inactive).
For `O=C(O)C(=O)Cc1c[nH]c2ccccc12` the value was 0.733% (inactive); for `O=CCCc1ccccc1`, -5.75% (inactive); for `C[C@]12C(=O)OC(=O)[C@H]1[C@H]1C=C[C@@H]2C1`, 5.67% (inactive).
Consider `CCOC(=O)[C@H](CCc1ccccc1)N[C@@H](C)C(=O)N1Cc2cc(OC)c(OC)cc2C[C@H]1C(=O)O`, for which the “cytotoxicity” value is 0.371% [at 35.3 µM] (inactive).
As for `CCOc1ccc(OCC)c(Cl)c1`, the figure is -0.124% (inactive).
For `O=c1[nH]cnc2c1ncn2[C@@H]1O[C@H](CO)[C@@H](O)[C@H]1O` the value was -5.55% [at 35.3 µM] (inactive).
As for `CN(CC1(C)CCCO1)S(=O)(=O)c1ccc(Cl)c(S(N)(=O)=O)c1` (stereo not given), the figure is 0.37% [at 35.3 µM] (inactive); as for `Nc1cccc(S(=O)(=O)O)c1`, -0.0664% (inactive); as for `CCOC(=O)c1ccccc1O`, -5.01% [at 35.3 µM] (inactive).
As for `CC1(O)CSC(C)(O)CS1` (stereo not given), the “cytotoxicity” value is 1.3% (inactive).
In the case of `Cc1nc(-c2ccccn2)ncc1C(=O)Nn1cc(C)c2cc(F)ccc21`, the “cytotoxicity” value was 9.39% (inactive).
As to `CCCN(CCC)C(=O)C(CCC(=O)O)NC(=O)c1ccccc1` (stereo not given), the “cytotoxicity” value was -2.38% [at 35.3 µM] (inactive).
As for `O=C(O)CN(CCN(CC(=O)O)CC(=O)O)CCN(CC(=O)O)CC(=O)O`, the figure is 20.5% [at 15.8 µM] (inactive).
As for `CO[C@@]1(NC(=O)CSCC#N)C(=O)N2C(C(=O)O)=C(CSc3nnnn3C)CS[C@@H]21`, the “cytotoxicity” value was 4.06% [at 35.3 µM] (inactive).
For `C=CCCC=C` the value was 0.504% (inactive); for `CCCCCCCCCC#N`, 0.193% (inactive); for `CC(=O)N(CC(O)CN(C(C)=O)c1c(I)c(C(=O)NCC(O)CO)c(I)c(C(=O)NCC(O)CO)c1I)c1c(I)c(C(=O)NCC(O)CO)c(I)c(C(=O)NCC(O)CO)c1I` (stereo not given), -1.05% [at 35.3 µM] (inactive).
As for `FC(F)(F)C(F)(F)C(F)(F)C(F)(F)C(F)(F)C(F)(F)C(F)(F)C(F)(F)Br`, the figure is 8.97% [at 35.3 µM] (inactive); as for `COc1ccc2nc(NC(=O)Nc3ccccc3)sc2c1`, 8.67% [at 35.3 µM] (inactive); as for `Cc1ccc(C(C)C)cc1O`, -7.2% (inactive).
As for `Cc1c[nH]c(=S)[nH]c1=O`, the figure is 3.84% (inactive).
For `O=Cc1ccc(O)c(O)c1O`, the “cytotoxicity” value was -7.01% [at 35.3 µM] (inactive).
For `CCOC(=O)CS` the value was -6.95% (inactive).
As for `C=CC1CO1` (stereo not given), the figure is -1.08% (inactive).
Consider `CN1[C@@H]2CC[C@H]1CC(OC(=O)c1c[nH]c3ccccc13)C2` (stereo not given in full), for which the “cytotoxicity” value is 2.17% [at 35.3 µM] (inactive).
As to `Cc1cc2c(s1)Nc1ccccc1N=C2N1CCN(C)CC1`, the “cytotoxicity” value was -0.872% [at 35.3 µM] (inactive).
For `CC1=C(O)C(=O)OC1C` (stereo not given) the value was -8.52% (inactive).
For `CC(C)Nc1nc(N)nc(Cl)n1` the value was -3.18% (inactive); for `CCCCCCC`, 1.47% (inactive); for `NC1=NCC2c3ccccc3Cc3ccccc3N12` (stereo not given), -32.2% [at 35.3 µM] (inactive).
